Assay results taken from PubChem BioAssay (Tox21).
Inconclusive results are not listed. Activity calls are given as the source filed them. Calls follow the shape of the full dose curve.

Columns and labels:
[1] = target: Acetylcholinesterase (Homo sapiens) (UniProt P22303); test: Acetylcholinesterase (AChE) small molecule antagonists: colormetric cell-based qHTS assay (AID 1347395); settings: SH-SY5Y cells AChE activity, colorimetric (Ellman); series mostly up to 115 µM; also: nearly all actives have a fitted effect of over 30% in size
How it was run: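 Colorimetric readout: DTNB quantifies thiocholine from acetylthiocholine hydrolysed by endogenous AChE of SH-SY5Y cells (2,000/well, plated overnight). Compound pretreatment 30 min, substrate incubation 90 min, both 37 C.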

[2] = target: Acetylcholinesterase (Homo sapiens) (UniProt P22303); test: Acetylcholinesterase (AChE) small molecule antagonists: enzyme-based qHTS assay (AID 1347397); settings: Potency: AChE enzyme activity inhibition; outcome: AChE enzyme activity inhibition; series mostly up to 115 µM; also: nearly all actives have a fitted effect of over 55% in size
How it was run: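 Absorbance-based detection of thiocholine with DTNB served as the read-out. Recombinant human AChE was exposed to compound for 30 min at RT before a 10 min RT incubation with acetylthiocholine.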

[3] = target: Acetylcholinesterase (Homo sapiens) (UniProt P22303); test: Acetylcholinesterase (AChE) small molecule antagonists: fluorescence cell-based qHTS assay (AID 1347398); settings: SH-SY5Y cells; Potency: AChE activity; outcome: AChE activity; series mostly up to 115 µM; also: nearly all actives have a fitted effect of over 50% in size
How it was run: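 Fluorimetric cell-based assay: intact SH-SY5Y cells, 30 min compound preincubation at 37 C, acetylthiocholine substrate with thiol probe Thiolite Green, 40 min RT development, fluorescence 490/520 nm.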

[4] = target: Acetylcholinesterase (Homo sapiens) (UniProt P22303); test: Acetylcholinesterase (AChE) small molecule antagonists: enzyme-based qHTS assay with human liver microsomes (AID 1347399); settings: Potency: qHTS inhibition; outcome: qHTS inhibition; series mostly up to 115 µM; also: nearly all actives have a fitted effect of over 60% in size
How it was run: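 Recombinant human AChE (50 mU/mL in the enzyme mix) and human liver microsomes (0.25 mg/mL final) were preincubated with compound and NADPH (0.25 mg/mL final) for 30 min at 37 C. Acetylthiocholine/DTNB was then added; thiocholine was read colorimetrically after 10 min at room temperature.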

Measured: Potency

Acetylcholinesterase (Homo sapiens), sequence (P22303 whole entry, looked up): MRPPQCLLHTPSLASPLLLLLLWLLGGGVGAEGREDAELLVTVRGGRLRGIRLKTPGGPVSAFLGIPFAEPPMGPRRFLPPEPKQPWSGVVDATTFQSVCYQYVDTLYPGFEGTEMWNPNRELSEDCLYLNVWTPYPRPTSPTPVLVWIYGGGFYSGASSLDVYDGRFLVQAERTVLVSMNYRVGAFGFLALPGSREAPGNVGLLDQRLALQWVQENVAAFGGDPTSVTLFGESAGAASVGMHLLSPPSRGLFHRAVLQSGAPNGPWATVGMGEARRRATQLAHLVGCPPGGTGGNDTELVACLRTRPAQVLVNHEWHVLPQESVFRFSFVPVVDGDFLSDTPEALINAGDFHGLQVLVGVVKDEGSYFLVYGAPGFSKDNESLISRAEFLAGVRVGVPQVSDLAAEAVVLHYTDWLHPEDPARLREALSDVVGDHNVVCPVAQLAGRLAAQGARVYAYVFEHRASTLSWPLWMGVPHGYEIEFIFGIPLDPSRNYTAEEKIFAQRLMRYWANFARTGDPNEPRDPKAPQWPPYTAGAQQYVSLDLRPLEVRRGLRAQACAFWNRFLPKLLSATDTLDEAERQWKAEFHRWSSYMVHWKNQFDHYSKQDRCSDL

O=C(CS)OCCOC(=O)CS
inactive: all assays above

Cc1cccc2nccnc12
inactive: all assays above

CC1(C)C(=O)N(CO)C(=O)N1CO
inactive: all assays above

COC(=O)c1ccc(NC(C)=O)cc1OC
inactive: all assays above

C=CCON/C(CCC)=C1\C(=O)CC(C)(C)C(C(=O)OC)=C1O
inactive: all assays above
